Results reported in PubChem BioAssay.
The source made the active and inactive calls.

Tests used:
[1] = A549 cell viability effects, profiling panel, calcein-AM fluorescence, 48 h, basal (AID 1162); conditions: higher = more signal
[2] = adipocyte viability effects, profiling panel, cell-based, 3T3-L1 adipocytes, calcein-AM fluorescence, 48 h, basal (AID 1163); conditions: 3T3-L1 adipocytes viability, higher = more signal
[3] = HepG2 cell viability effects, profiling panel, calcein-AM fluorescence, 48 h, basal (AID 1164); conditions: higher = more signal
[4] = MM1S cell viability effects, profiling panel, calcein-AM fluorescence, 48 h, basal (AID 1165); conditions: higher = more signal;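 further: viability of MM1S multiple myeloma cells under basal unstimulated conditions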
[5] = basal RPMI8226 viability, no added stimulus, profiling panel, cell-based, calcein-AM fluorescence, 48 h, PK04 Diversity Set (AID 1166); conditions: RPMI8226 myeloma viability, higher = more signal;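 further: cells grown under basal conditions without added stimulus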
[6] = basal HepG2 mitochondrial membrane potential changes, profiling panel, cell-based, JC-1 fluorescence, 24 h, 100 nL compound (AID 1167); conditions: higher = more signal
[7] = basal 3T3-L1 adipocyte mitochondrial potential changes, profiling panel, cell-based, JC-1 fluorescence, 3T3-L1 adipocytes, 24 h, 100 nL compound (AID 1168); conditions: JC-1 mitochondrial fluorescence, higher = more signal, called active from +8 up or from −8 down
[8] = basal RPMI8226 mitochondrial membrane potential changes, profiling panel, cell-based, JC-1 fluorescence, 24 h, 100 nL compound (AID 1169); conditions: RPMI8226 myeloma, JC-1 mitochondrial potential fluorescence, higher = more signal
[9] = basal MM1S mitochondrial membrane potential changes, profiling panel, cell-based, JC-1 fluorescence, 24 h, 100 nL compound (AID 1170); conditions: higher = more signal
[10] = A549 lung cancer cell viability effects, profiling panel, resazurin fluorescence, 24 h, PK04 Diversity Set (AID 1171); conditions: higher = more signal, called active from +8 up or from −8 down
Further: test concentration not given here.

Structure (SMILES)	z-score [1]	z-score [2]	z-score [3]	z-score [4]	z-score [5]	z-score [6]	z-score [7]	z-score [8]	z-score [9]	z-score [10]
COc1ccc([Si](C)(C)[C@H]2[C@H](CC(=O)N(CCO)Cc3ccccc3)O[C@@]3(C(=O)N(Cc4cccc(N5C(=O)c6cccc7cccc5c67)c4)c4ccccc43)[C@@H]2C)cc1	-0.191	0.996	-1.5	-0.883	-4.29	0.0381	2.83 (inactive)	-1.06	-1.08	-2.32 (inactive)
COc1ccccc1CN1C(=O)c2ccccc2[C@](Cc2ccccc2I)(C(=O)NCc2ccccc2)[C@@H]1c1ccc(CO)cc1	0.049	0.218	-0.733	-0.325	-1.92	0.37	0.368 (inactive)	-0.0456	-0.318	-0.5 (inactive)
O=C(N1CCCCC1)[C@]1(CCS(=O)(=O)c2ccccc2)N=C(c2ccc(OCCCO)cc2)O[C@@H]1c1ccccc1	-1.64	1.68	-0.663	-1.5	-3.65	-0.0371	-0.136 (inactive)	-1.1	-0.751	-1.32 (inactive)
C=CCNC(=O)[C@@H]1[C@H]2C(=O)O[C@H](c3ccccc3)[C@H](c3ccccc3)N2[C@H](c2ccccc2OCCO)[C@@]12C(=O)N(C(=O)OCCOC)c1ccc(C#CCC(C(=O)OC)C(=O)OC)cc12	0.136	-0.609	-0.592	-0.794	-1.57	0.408	0.618 (inactive)	-0.802	-1.35	1.31 (inactive)
CCCNC(=O)[C@@]1(C)c2ccccc2C(=O)N(C(C)C)[C@H]1c1ccc(CO)cc1	-0.23	0.793	-0.13	-0.634	-0.025	0.977	-0.0917 (inactive)	0.0976	-0.426	0.788 (inactive)
CCOC(=O)C[C@H]1[C@H](OC(=O)c2ccc(C(=O)c3ccccc3)cc2)[C@@H](NC(=O)c2ccc3ccccc3n2)c2cc(OCCCO)ccc2N1C(=O)c1ccc2ccccc2n1	0.602	-0.402	0.674	-0.367	-0.0521	1.24	1.63 (inactive)	-0.0794	0.215	1.04 (inactive)
O=C1OCC=C[C@H]2OC34C=CCN(c5ccc6ccccc6c5)C(=O)[C@H]3N(CCO)C(=O)[C@@H]4[C@@H]12 (stereo not given in full)	0.594	-0.355	0.379	-0.102	-0.29	-0.542	-0.252 (inactive)	1.02	-0.161	-0.0805 (inactive)
CCCCN1CC=CC23O[C@@H]4C=CCCOC(=O)C4[C@H]2C(=O)N(CCCO)[C@@H]3C1=O (stereo not given in full)	0.146	1.53	-0.365	0.438	-0.913	-0.798	-0.562 (inactive)	-0.781	-0.148	-0.834 (inactive)
CN1C(=O)C2C=CC(C(O)C(c3ccccc3)c3ccccc3)N(Nc3ccccc3)C2C1=O (stereo not given)	0.322	-0.648	-0.0678	-1.34	-1.07	-1.66	-0.981 (inactive)	0.212	-0.179	0.46 (inactive)
C=CCN1Cc2ccccc2C[C@]2(N=C(c3ccc(OCCCO)cc3)O[C@@H]2c2ccccc2)C1=O	-0.584	0.975	-0.676	-3.58	-3.71	0.96	0.101 (inactive)	-1.16	-0.762	-2.13 (inactive)
O=C(NCCN1CCOCC1)[C@@H]1c2ccccc2C(=O)N(Cc2cc(F)cc(C(F)(F)F)c2)[C@H]1c1ccc(CO)cc1	1.22	0.767	1.2	0.34	-0.671	1.97	0.13 (inactive)	0.738	-0.119	0.935 (inactive)
C=CCNC(=O)[C@H]1[C@@H]2C(=O)O[C@@H](c3ccccc3)[C@@H](c3ccccc3)N2[C@@H](c2ccc(O)cc2)[C@]12C(=O)Nc1ccc(C#Cc3ccc(OC)cc3)cc12	-1.06	0.205	-1.78	-2.37	-4.35	-0.385	-0.0338 (inactive)	-1.22	-0.614	-0.989 (inactive)
O=C1OCC=C[C@H]2OC34C=CCN(CCN5CCOCC5)C(=O)[C@H]3N(CCCCCCO)C(=O)[C@@H]4[C@@H]12 (stereo not given in full)	-0.213	-0.0626	0.775	1.56	0.802	-0.00733	-0.199 (inactive)	1.11	0.858	-0.352 (inactive)
CC1CC/C=C\[C@H]2OC34C=CCN(Cn5nnc6ccccc65)C(=O)[C@H]3N(CCCO)C(=O)[C@@H]4C2C(=O)O1 (stereo not given in full)	-0.677	1.5	-0.501	0.159	-0.894	-0.0699	-0.382 (inactive)	0.0216	0.638	0.356 (inactive)
[N-]=[N+]=Nc1ccccc1[C@@H]1OC(c2ccc(OCCCO)cc2)=N[C@]1(CCS(=O)(=O)c1ccccc1)C(=O)N1CCCCC1	-0.564	-0.56	-0.0675	-0.92	-0.739	-0.827	0.0238 (inactive)	-0.881	-0.923	-0.127 (inactive)
C#C[C@H](O[Si](C#CCCCCCC)(C(C)C)C(C)C)c1ccccc1	0.303	0.102	-0.616	0.665	0.528	0.0244	-0.324 (inactive)	0.179	-0.772	0.815 (inactive)
C=CCN1C(=O)[C@]2(COC(c3ccc(OCCCO)cc3)=N2)Cc2ccccc21	0.78	1.94	0.641	-1.22	-0.326	0.53	0.625 (inactive)	-0.808	-0.599	-0.183 (inactive)
COc1ccc(C(=O)Nc2cccc(CN3C(=O)[C@@]4(O[C@@H](CC(=O)N5Cc6ccccc6C[C@H]5CO)[C@H]([Si](C)(C)c5ccc(OC)cc5)[C@H]4C)c4ccccc43)c2)cc1	0.0601	0.778	-0.446	-2.57	-3.06	0.851	0.862 (inactive)	-0.976	-1.88	-0.967 (inactive)
CS(=O)(=O)CCOC(=O)C1=CC(c2ccc(CO)cc2)=CC(c2cccs2)N(Cc2cccc(OC(F)(F)F)c2)C=C1C(=O)OCCS(C)(=O)=O (stereo not given)	0.0527	0.171	-1.31	-3.31	-3.27	-2.84	0.384 (inactive)	-0.722	-1.28	-0.481 (inactive)
Cc1ccc(N2C(=O)c3ccccc3[C@](C)(C(=O)NCCN3CCOCC3)[C@@H]2c2ccc(CO)cc2)nc1	-0.68	0.994	-0.808	0.839	-1.49	0.144	-0.674 (inactive)	-0.628	0.0375	0.667 (inactive)
C=C(C(=O)CC[C@H](OC(=O)c1cccnc1)c1ccccc1OCCO)C(C)C	0.219	-0.602	-0.967	-2.21	-1.69	-1.45	0.31 (inactive)	-0.742	-0.477	0.626 (inactive)
COc1ccc(C#Cc2ccc3c(c2)[C@]2(C(=O)N3)[C@H](C(=O)N3CCN(c4ncccn4)CC3)[C@H]3C(=O)O[C@H](c4ccccc4)[C@H](c4ccccc4)N3[C@@H]2c2ccc(O)cc2)cc1	-0.125	0.583	0.804	-0.156	-0.404	-1.11	1.08 (inactive)	-0.899	-0.427	-0.164 (inactive)
CC1CC/C=C\[C@H]2OC34C=CCN(c5ccc6ccccc6c5)C(=O)[C@H]3N(CCCCCO)C(=O)[C@@H]4C2C(=O)O1 (stereo not given in full)	0.111	0.956	0.778	1.68	-0.823	-0.684	-0.381 (inactive)	1.1	0.401	-0.292 (inactive)
COc1cc(CO)cc(I)c1O[C@H]1C=C(C(=O)NCCO)C[C@@H](N(CCc2cccc(F)c2)C(=O)CCC2CCCC2)[C@@H]1O	-1.5	2.06	-2.23	-3.19	-4.28	-1.09	0.525 (inactive)	-1.2	-1.96	-2.26 (inactive)
CC(=O)NCCCC[C@@H]1NC(=O)[C@@H]2C[C@H](C(=O)NCCCCCC[N+](C)(C)C)[C@H](c3cccc(OCCO)c3)N2C1=O	-0.339	-0.547	-0.231	-0.241	0.397	-1.51	-0.0349 (inactive)	0.226	-0.12	0.481 (inactive)
COc1ccc([Si](C)(C)[C@H]2[C@H](CCO)O[C@@]3(C(=O)N(Cc4cccc(N5C(=O)c6cccc7cccc5c67)c4)c4ccccc43)[C@@H]2C)cc1	-1.02	0.894	-3.98	-2.97	-4.23	-0.139	1.49 (inactive)	-1.02	-1.34	-2.92 (inactive)
COCCOC(=O)N1C(=O)[C@@]2(c3cc(C#CC4=CCCCC4)ccc31)[C@H](c1ccc(OCCO)cc1)N1[C@H](c3ccccc3)[C@H](c3ccccc3)OC(=O)[C@H]1[C@@H]2C(=O)Nc1nc2ccccc2s1	0.642	0.0841	-0.153	-0.381	-0.259	-2.79	-0.216 (inactive)	-0.932	-1.63	-0.057 (inactive)
[N-]=[N+]=NCc1ccccc1C[C@]1(C(N)=O)N=C(c2ccc(OCCCO)cc2)O[C@H]1c1ccccc1N=[N+]=[N-]	-0.169	0.0873	-0.153	-2.05	-1.55	-0.727	-1.38 (inactive)	-1.04	-0.649	-0.38 (inactive)
